Experimental data taken from the supplement of paper PMC11732987, “Enantioselective OTUD7B fragment discovery through chemoproteomics screening and high-throughput optimisation” (Communications Chemistry, 2025).
Values without a mark were called inactive.

What was measured:
Assay in all cases: log2 ratio of Biotin-Ahx-Ub-VS probe labelling (fragment/DMSO); higher = less target engagement (more negative = stronger competition), active = hit call of the paper (q ≤ 0.05, log2 ratio ≤ -1)
Conditions in all cases: compound concentration: 200 uM; treatment time: 3 h
[1] = compound: CC(C)CN(C1CC1)C(=O)CCl
In short: (§1)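 Triplicate samples of HEK293T lysate, 495 µg each, received fragment at 200 µM or vehicle for 3 h, followed by Biotin-Ahx-Ub-VS (0.5 µM final) for 1 h. After NeutrAvidin enrichment of labelled DUBs and LysC/trypsin digestion, peptides were run by diaPASEF LC-MS/MS. The values are average log2 fragment/vehicle ratios from global-median-normalised Spectronaut label-free quantities, tested by unpaired t-test on proteins having ≥2 unique peptides.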

[2] = compound: CC(NC(=O)CCl)c1cccs1
In short: as §1

[3] = compound: CC1CCCCC1NC(=O)CCl
In short: as §1

[4] = compound: CC1CCCCN1C(=O)CCl
In short: as §1

[5] = compound: CC1CN(CC(C)O1)C(=O)CCl
In short: as §1

[6] = compound: CN(C1CCCCC1)C(=O)CCl
In short: as §1

[7] = compound: Cc1cc(NC(=O)CCl)no1
In short: as §1

[8] = compound: Cc1cccc(NC(=O)CCl)c1
In short: as §1

[9] = compound: Cc1nc(NC(=O)CCl)sc1C
In short: as §1

[10] = compound: Cc1nnc(NC(=O)CCl)s1
In short: as §1

[11] = compound: Cl.Cc1ncsc1CNC(=O)CCl
In short: as §1

[12] = compound: ClCC(=O)N1CCCCCCC1
In short: as §1

[13] = compound: ClCC(=O)NC1(CCCC1)C#N
In short: as §1

[14] = compound: ClCC(=O)NCC1CCC1
In short: as §1

[15] = compound: ClCC(=O)NCC1CCCO1
In short: as §1

[16] = compound: ClCC(=O)NCc1ccco1
In short: as §1

[17] = compound: ClCC(=O)Nc1cccc(Cl)c1
In short: as §1

[18] = compound: ClCC(=O)NC(C1CC1)C1CC1
In short: as §1

Sequence of UniProt Q9UPT9 (Q9UPT9 whole entry): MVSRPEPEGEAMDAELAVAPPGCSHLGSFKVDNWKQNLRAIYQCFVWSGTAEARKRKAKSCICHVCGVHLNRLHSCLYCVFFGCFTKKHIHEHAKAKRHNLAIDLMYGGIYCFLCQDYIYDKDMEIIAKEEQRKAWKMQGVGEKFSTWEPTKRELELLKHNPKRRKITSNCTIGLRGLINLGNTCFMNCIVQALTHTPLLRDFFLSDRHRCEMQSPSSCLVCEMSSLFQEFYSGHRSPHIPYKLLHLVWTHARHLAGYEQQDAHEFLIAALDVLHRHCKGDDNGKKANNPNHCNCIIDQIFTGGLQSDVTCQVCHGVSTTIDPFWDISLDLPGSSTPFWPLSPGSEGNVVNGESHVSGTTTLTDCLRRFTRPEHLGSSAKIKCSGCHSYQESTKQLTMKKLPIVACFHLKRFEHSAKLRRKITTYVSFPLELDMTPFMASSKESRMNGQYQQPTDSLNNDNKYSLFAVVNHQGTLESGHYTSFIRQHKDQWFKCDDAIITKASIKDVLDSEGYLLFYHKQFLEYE
Sequence of UniProt Q6GQQ9 (Q6GQQ9 whole entry): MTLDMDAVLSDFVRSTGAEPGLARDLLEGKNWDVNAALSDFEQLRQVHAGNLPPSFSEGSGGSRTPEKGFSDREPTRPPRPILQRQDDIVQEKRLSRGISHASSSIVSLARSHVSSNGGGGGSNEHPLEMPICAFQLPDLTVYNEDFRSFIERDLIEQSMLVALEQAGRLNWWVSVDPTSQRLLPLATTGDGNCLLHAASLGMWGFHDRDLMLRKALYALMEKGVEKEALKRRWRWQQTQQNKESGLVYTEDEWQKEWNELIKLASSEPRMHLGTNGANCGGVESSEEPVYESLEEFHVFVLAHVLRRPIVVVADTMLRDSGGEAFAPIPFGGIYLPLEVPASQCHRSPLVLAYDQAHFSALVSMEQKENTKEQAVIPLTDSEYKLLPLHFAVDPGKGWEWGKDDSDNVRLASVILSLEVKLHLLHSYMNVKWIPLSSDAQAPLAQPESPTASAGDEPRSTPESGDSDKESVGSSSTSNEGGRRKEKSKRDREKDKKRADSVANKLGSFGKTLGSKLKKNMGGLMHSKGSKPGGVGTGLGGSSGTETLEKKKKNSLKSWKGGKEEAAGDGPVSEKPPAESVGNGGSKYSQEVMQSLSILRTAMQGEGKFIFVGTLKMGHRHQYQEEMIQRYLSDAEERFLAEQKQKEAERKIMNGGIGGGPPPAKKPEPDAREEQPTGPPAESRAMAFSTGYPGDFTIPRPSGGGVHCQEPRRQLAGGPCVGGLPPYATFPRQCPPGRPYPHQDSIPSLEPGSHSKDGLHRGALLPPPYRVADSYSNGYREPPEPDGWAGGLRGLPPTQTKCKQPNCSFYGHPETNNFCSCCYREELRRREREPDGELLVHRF
Sequence of UniProt Q96G74 (Q96G74 whole entry): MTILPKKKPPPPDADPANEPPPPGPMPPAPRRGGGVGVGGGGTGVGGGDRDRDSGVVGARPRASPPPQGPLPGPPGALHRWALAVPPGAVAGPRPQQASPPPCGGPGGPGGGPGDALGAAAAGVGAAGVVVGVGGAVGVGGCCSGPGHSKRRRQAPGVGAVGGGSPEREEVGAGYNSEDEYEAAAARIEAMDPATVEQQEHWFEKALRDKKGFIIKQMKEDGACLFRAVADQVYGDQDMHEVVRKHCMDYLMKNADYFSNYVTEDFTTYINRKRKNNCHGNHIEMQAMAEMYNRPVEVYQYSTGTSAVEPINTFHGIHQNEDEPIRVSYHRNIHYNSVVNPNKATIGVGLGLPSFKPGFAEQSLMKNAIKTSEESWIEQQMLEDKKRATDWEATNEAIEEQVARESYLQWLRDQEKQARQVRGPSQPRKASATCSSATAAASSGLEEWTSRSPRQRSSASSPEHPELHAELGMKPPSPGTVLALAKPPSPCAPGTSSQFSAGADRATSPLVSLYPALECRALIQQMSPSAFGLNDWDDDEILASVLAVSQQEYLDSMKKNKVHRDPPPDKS
Sequence of UniProt Q9P2H5 (Q9P2H5 whole entry): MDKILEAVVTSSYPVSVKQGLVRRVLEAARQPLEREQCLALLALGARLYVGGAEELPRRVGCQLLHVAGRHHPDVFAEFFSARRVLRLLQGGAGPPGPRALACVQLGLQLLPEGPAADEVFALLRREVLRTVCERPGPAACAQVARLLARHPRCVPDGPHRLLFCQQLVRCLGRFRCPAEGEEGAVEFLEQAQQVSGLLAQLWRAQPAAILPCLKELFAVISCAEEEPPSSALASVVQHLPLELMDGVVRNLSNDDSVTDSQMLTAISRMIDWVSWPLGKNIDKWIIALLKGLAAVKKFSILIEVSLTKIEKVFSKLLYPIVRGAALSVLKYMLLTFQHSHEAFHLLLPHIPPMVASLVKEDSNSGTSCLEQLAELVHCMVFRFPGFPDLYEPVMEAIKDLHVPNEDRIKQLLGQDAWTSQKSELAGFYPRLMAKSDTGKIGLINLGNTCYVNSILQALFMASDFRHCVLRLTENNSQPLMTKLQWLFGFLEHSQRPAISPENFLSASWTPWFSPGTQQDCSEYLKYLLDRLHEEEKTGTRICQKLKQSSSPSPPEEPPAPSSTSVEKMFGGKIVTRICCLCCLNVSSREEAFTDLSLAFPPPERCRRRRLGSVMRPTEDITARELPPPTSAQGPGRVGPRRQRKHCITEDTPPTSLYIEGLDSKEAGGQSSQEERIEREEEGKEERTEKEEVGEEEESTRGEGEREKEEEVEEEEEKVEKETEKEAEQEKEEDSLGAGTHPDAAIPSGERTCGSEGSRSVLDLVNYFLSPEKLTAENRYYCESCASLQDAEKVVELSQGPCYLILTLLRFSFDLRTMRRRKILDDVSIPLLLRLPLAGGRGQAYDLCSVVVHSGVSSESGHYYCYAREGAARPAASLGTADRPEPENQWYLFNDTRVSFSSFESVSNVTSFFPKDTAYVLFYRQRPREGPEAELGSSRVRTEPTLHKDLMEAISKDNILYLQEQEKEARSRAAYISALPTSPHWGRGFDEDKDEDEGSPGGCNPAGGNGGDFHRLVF
Sequence of UniProt Q9Y5K5 (Q9Y5K5 whole entry): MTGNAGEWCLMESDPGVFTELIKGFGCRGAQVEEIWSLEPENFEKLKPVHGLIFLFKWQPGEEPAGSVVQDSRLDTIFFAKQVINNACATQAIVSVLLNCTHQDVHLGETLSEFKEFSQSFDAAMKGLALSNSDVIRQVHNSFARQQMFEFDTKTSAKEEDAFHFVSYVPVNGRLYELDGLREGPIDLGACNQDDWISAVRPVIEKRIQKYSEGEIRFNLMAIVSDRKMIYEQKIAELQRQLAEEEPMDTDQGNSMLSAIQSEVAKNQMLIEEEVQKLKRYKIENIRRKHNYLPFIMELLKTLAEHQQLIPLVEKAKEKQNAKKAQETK
Sequence of UniProt Q01804 (Q01804 whole entry): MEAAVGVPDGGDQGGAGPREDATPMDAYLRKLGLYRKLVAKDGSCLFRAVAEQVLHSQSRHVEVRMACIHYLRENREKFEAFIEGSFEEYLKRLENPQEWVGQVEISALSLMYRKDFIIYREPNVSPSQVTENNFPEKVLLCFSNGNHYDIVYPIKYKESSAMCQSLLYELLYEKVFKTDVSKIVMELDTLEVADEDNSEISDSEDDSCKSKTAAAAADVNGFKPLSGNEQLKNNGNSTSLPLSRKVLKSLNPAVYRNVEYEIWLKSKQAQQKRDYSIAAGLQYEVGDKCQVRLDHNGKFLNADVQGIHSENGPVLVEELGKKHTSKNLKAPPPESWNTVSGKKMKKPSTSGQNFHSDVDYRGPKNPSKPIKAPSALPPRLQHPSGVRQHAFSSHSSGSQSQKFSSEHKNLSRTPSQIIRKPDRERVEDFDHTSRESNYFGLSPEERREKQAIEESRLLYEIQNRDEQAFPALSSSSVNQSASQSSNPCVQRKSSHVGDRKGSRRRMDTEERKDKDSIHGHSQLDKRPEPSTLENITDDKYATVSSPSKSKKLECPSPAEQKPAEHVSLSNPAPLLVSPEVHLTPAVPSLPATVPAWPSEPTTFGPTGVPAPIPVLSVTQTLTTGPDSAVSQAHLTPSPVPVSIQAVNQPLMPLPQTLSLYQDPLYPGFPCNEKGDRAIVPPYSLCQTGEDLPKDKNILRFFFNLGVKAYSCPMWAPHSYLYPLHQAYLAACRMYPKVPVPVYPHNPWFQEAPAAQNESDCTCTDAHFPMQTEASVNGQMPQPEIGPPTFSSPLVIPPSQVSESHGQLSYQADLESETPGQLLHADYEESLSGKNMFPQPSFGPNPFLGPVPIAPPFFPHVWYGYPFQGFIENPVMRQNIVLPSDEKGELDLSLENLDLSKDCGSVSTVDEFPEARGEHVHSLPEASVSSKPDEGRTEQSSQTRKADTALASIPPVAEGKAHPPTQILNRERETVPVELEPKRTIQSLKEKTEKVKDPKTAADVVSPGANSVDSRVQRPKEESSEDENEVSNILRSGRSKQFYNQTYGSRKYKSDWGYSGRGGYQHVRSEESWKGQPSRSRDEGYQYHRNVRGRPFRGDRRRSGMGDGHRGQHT
Sequence of UniProt O00303 (O00303 whole entry): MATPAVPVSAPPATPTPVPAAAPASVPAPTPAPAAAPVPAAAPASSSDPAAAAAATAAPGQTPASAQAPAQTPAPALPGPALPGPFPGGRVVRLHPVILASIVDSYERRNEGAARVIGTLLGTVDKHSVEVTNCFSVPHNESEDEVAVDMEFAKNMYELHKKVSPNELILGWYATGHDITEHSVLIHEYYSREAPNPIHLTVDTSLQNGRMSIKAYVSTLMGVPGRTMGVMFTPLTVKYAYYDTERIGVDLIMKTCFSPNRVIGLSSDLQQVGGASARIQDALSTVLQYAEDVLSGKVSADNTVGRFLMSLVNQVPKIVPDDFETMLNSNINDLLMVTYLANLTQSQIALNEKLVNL
Sequence of UniProt Q8N6M0 (Q8N6M0 whole entry): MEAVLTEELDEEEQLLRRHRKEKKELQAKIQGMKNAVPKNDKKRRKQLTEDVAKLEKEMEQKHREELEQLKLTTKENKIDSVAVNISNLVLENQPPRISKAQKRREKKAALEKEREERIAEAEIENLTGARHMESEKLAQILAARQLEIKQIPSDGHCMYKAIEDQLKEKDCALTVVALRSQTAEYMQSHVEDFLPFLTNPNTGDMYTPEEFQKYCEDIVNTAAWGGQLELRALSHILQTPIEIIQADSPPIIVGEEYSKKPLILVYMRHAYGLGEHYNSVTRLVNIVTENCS

Target | log2 ratio of Biotin-Ahx-Ub-VS probe labelling [1] | log2 ratio of Biotin-Ahx-Ub-VS probe labelling [2] | log2 ratio of Biotin-Ahx-Ub-VS probe labelling [3] | log2 ratio of Biotin-Ahx-Ub-VS probe labelling [4] | log2 ratio of Biotin-Ahx-Ub-VS probe labelling [5] | log2 ratio of Biotin-Ahx-Ub-VS probe labelling [6] | log2 ratio of Biotin-Ahx-Ub-VS probe labelling [7] | log2 ratio of Biotin-Ahx-Ub-VS probe labelling [8] | log2 ratio of Biotin-Ahx-Ub-VS probe labelling [9] | log2 ratio of Biotin-Ahx-Ub-VS probe labelling [10] | log2 ratio of Biotin-Ahx-Ub-VS probe labelling [11] | log2 ratio of Biotin-Ahx-Ub-VS probe labelling [12] | log2 ratio of Biotin-Ahx-Ub-VS probe labelling [13] | log2 ratio of Biotin-Ahx-Ub-VS probe labelling [14] | log2 ratio of Biotin-Ahx-Ub-VS probe labelling [15] | log2 ratio of Biotin-Ahx-Ub-VS probe labelling [16] | log2 ratio of Biotin-Ahx-Ub-VS probe labelling [17] | log2 ratio of Biotin-Ahx-Ub-VS probe labelling [18]
UniProt Q9P2H5 | -0.166 | -0.204 | 0.0516 | -0.0828 | -0.259 | -0.335 | 0.0945 | -0.217 | -0.0782 | -0.183 | -0.0813 | -0.0714 | -0.237 | -0.322 | -0.138 | -0.105 | -0.631 | 
OTUD7B (UniProt Q6GQQ9) | 0.0222 | -1.59 (active) | -1.86 (active) | -0.521 | -0.504 | -0.33 | -1.28 (active) | -0.708 | -0.151 | -0.187 | -0.43 | -0.18 | -1.84 (active) | -1.31 (active) | -0.129 | -0.96 | -1.56 (active) | 
USP28 (UniProt Q96RU2) | -0.207 | -0.568 | -0.669 | -0.421 | -0.575 | -0.419 | -0.987 | -0.664 | -0.857 | -0.957 | -0.256 | -0.28 | -0.611 | -0.427 | -0.11 | -0.47 | -1.44 (active) | -0.446
PRPF8 (UniProt Q6P2Q9) | 0.0577 | -0.0808 | -0.0383 | -0.109 | -0.0419 | -0.249 | 0.147 | 0.15 | 0.137 | 0.0499 | -0.0129 | 0.139 | -0.152 | -0.103 | 0.164 | -0.228 | 0.0652 | 0.0738
OTUD4 (UniProt Q01804) | 0.0776 | -0.761 | -0.763 | -0.46 | -0.413 | -0.109 | 0.0839 | -0.0534 | -0.136 | 0.02 | -0.0939 | -0.131 | -2.71 (active) | -0.397 | 0.0366 | -0.354 | -0.972 | 
FAM105A (UniProt Q9NUU6) | 0.277 | 0.257 | 0.116 | 0.0605 | 0.177 | 0.232 | -0.696 | 0.176 | 0.144 | 0.133 | -0.00706 | -0.0484 | 0.105 | 0.185 | -0.0373 | 0.0935 | 0.0436 | 
USP22 (UniProt Q9UPT9) | 0.0555 | 0.184 | -0.0563 | 0.000369 | 0.0274 | 0.0658 | -0.433 | -0.357 | -0.117 | 0.0632 | 0.00275 | -0.145 | 0.0376 | 0.219 | -0.0487 | 0.0686 | -0.655 | 
USP10 (UniProt Q14694) | -0.156 | -0.0602 | -0.0935 | -0.0758 | -0.166 | -0.0336 | -0.0298 | -0.165 | -0.0878 | -0.256 | -0.128 | -0.22 | 0.0316 | -0.0499 | -0.115 | -0.0176 | -0.249 | 
OTUB1 (UniProt Q96FW1) | -0.0296 | 0.137 | -0.0525 | -0.264 | -0.26 | 0.0388 | 0.388 | 0.123 | 0.281 | 0.165 | -0.174 | 0.116 | -0.247 | -0.422 | 0.252 | -0.0321 | -0.286 | 
USP8 (UniProt P40818) | 0.058 | -0.288 | -0.13 | -0.147 | -0.531 | -0.314 | -0.16 | -0.0703 | -0.125 | -0.197 | -0.245 | -0.233 | -0.572 | -0.442 | 0.167 | -0.538 | -0.963 | 
USP46 (UniProt P62068) | -0.0299 | -0.0303 | 0.206 | -0.116 | -0.0331 | -0.248 | -0.103 | -0.0865 | -0.0696 | -0.323 | 0.0828 | -0.198 | 0.0653 | 0.0564 | 0.118 | 0.0832 | -0.509 | 
OTUD6B (UniProt Q8N6M0) | 0.0114 | -0.285 | 0.0184 | -0.269 | -0.538 | -0.0327 | -0.167 | -0.274 | -0.338 | -0.283 | -0.0694 | -0.286 | -0.29 | -0.356 | 0.00691 | -0.225 | -1.19 (active) | 
EIF3F (UniProt O00303) | -0.0929 | -0.197 | -0.16 | -0.0889 | -0.424 | -0.158 | -0.0386 | -0.0785 | 0.0404 | -0.0892 | -0.495 | -0.124 | -0.132 | -0.235 | 0.0109 | 0.0785 | -0.0247 | 
UCHL5 (UniProt Q9Y5K5) | -0.0257 | -0.148 | -0.168 | -0.283 | -0.314 | -0.249 | 0.0718 | -0.0463 | -0.292 | -0.0414 | -0.0581 | -0.0659 | -0.42 | -0.292 | -0.0635 | -0.29 | -1.02 (active) | 
USP7 (UniProt Q93009) | -0.278 | -0.0253 | -0.0899 | -0.604 | -0.322 | -0.42 | -0.32 | -0.48 | -0.237 | -0.376 | 0.00818 | -0.609 | -0.186 | -0.0702 | -0.207 | -0.0794 | -0.98 | 
USP19 (UniProt O94966) | 0.00416 | -0.0254 | -0.108 | -0.341 | -0.267 | -0.381 | -0.558 | -0.285 | -0.171 | -0.607 | 0.00124 | -0.175 | -0.0817 | 0.0408 | 0.0949 | -0.207 | -0.681 | 
OTUD5 (UniProt Q96G74) | -0.09 | 0.0244 | -0.556 | -0.67 | -0.615 | -0.0917 | -0.331 | -0.13 | -0.315 | -0.685 | -0.104 | -0.27 | -0.519 | -0.238 | -0.0992 | -0.442 | -0.995 | 
USP16 (UniProt Q9Y5T5) | -0.505 | -0.513 | 0.199 | -0.203 | -0.306 | -0.171 | -0.735 | -0.611 | -0.0917 | -0.476 | 0.128 | -0.675 | -0.0851 | -0.131 | -0.506 | -0.128 | -0.24 | 
